Laboratory results from PubChem BioAssay (NCI).
Compounds without any hit were thinned out: in the full panel of roughly 79,000, 15% have a hit. Active and inactive are the calls of the source. Cut-off read from the data, not from the text of the source: active = growth inhibition above about 70%; inactive = the rest.

Assay: NCI Yeast Anticancer Drug Screen. Data for the mlh1 rad18 strain (AID 175)
Conditions: S. cerevisiae mlh1 rad18 strain growth inhibition; at 50.0 µM; hits give high values
Procedure, shortened: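 In this whole-cell yeast screen, a strain with altered DNA damage repair is challenged with compound, and its growth is measured against matched vehicle-treated controls.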
In the case of S=C(Nc1cc(Cl)cc(Cl)c1)SCc1ccccc1, the growth inhibition is reported as 99.3% (active). For CCCOc1cc(C(=O)OCCN(CC)CC)cc(OCCC)c1OCCC, the growth inhibition was 61.8% (inactive). With C=C1C(=O)[C@@]23CC[C@H]4[C@@](C)(CCC[C@@]4(C)C(=O)OC)[C@@H]2CC[C@]1(O)C3 the growth inhibition was 90.8% (active). With CCCSc1ncnc2nc(C)[nH]c12 the growth inhibition was -8.25% (inactive). In the case of O=C1C=CC(=O)N1CCCCCCN1C(=O)C=CC1=O, the growth inhibition is reported as 99.2% (active). For CCOC(=O)c1[nH]c2c([N+](=O)[O-])cccc2c1[N+](=O)[O-], the growth inhibition was 99% (active). For CSC(=S)/C(=C/Nc1ncccn1)c1ccccc1, the growth inhibition was 94.5% (active). For N#CNc1nc(N)c(-c2ccc(Cl)cc2)c(C(=O)Nc2ccc(Cl)c(Cl)c2)n1, the growth inhibition was -22.4% (inactive). For COc1ccc2c(c1)c(=O)c1c(NCCN(C)C)ccc3nnn2c31, the growth inhibition was 79.7% (active). For CCC[CH2][Sn]([S][Sn]([CH2]CCC)([c]1ccccc1)[c]1ccccc1)([c]1ccccc1)[c]1ccccc1, the growth inhibition was 99.3% (active). For CCC1=CCC2C(=O)c3cc4ccccc4cc3C(=O)C2C1 (centres undefined), the growth inhibition was 94.8% (active). In the case of Cc1ccccc1NC(=O)C1C(=O)N(c2ccccc2C)C(=O)/C1=N/O (centres undefined), the growth inhibition is reported as 3.65% (inactive). With CCCCc1[nH]ccc2c(C)c3nc4ccccc4c3cc12 the growth inhibition was 98.4% (active). With O=C(O)C(Br)C(Br)C(=O)Nc1ccc(Cl)c(Cl)c1 (centres undefined) the growth inhibition was 96% (active). For Cc1cc(C)c2c(c1)sc1nncn12, the growth inhibition was 98.9% (active). With CC(=O)C(C=O)C(C)=O.CC(=O)CC(C)=O.CC(=O)CC(C)=O.[Ru] the growth inhibition was 52.8% (inactive). For COc1ccc(NC(=O)CCC(=O)C(C)C(=O)c2ccccc2)cc1 (centres undefined), the growth inhibition was 24.3% (inactive). For CCCCCCCCCCCCCC(=O)CC(=O)c1c(O)cccc1O, the growth inhibition was 17.1% (inactive). For Cc1ccc(NC(=S)SCc2ccco2)cc1Cl, the growth inhibition was 99.6% (active). In the case of Cc1nc(N)nn1C, the growth inhibition is reported as -0.4% (inactive). In the case of Cc1cccc(O)c(=O)c1, the growth inhibition is reported as 99.5% (active). In the case of O=C1C=CC(=O)N1c1ccc(-c2nc3ccccc3o2)cc1, the growth inhibition is reported as 90% (active). In the case of NC1=NC(c2ccccc2)CC(c2cc(Cl)cc(Br)c2O)=N1 (centres undefined), the growth inhibition is reported as 28.9% (inactive). In the case of CCCCCCCCCCCc1ccn[nH]1, the growth inhibition is reported as 98.9% (active). With CC(=O)Oc1c(-c2ccccc2)cc([N+](=O)[O-])cc1[N+](=O)[O-] the growth inhibition was 91.7% (active). For COc1cccc2c1C1c3ccccc3Sc3cccc(c31)O2 (centres undefined), the growth inhibition was 21.1% (inactive). In the case of O=C1CC(O)C=C1Nc1ccc(Cl)cc1 (centres undefined), the growth inhibition is reported as 98.5% (active). For C=CCNC(=S)N/N=C(/c1ccccn1)C(C)C, the growth inhibition was 96% (active). With CCCCCCCCCCCCCCCC[N+](C)(C)c1ccccc1 the growth inhibition was 92.2% (active). For O=C(NC(OCc1ccccc1)(C(F)(F)F)C(F)(F)F)OCc1ccccc1, the growth inhibition was 96.5% (active). For Cc1cc2oc3c(ccc(=O)n3C)c(=O)c2c(C)c1Cl, the growth inhibition was 17.9% (inactive). In the case of COc1cc2c(cc1OC)C(=O)C(C)(c1ccccc1)NC2 (centres undefined), the growth inhibition is reported as 97.8% (active). With CCC(C)NCCNc1cc(OC)cc2cccnc12 (centres undefined) the growth inhibition was 51.1% (inactive). For CN(C)CCCN=c1c2ccccc2n(O)c2ccccc12, the growth inhibition was 8.3% (inactive). For N#CCc1ccccc1-c1cccc2ccccc12, the growth inhibition was 71.5% (active). In the case of CN=C1NS(=O)(=O)c2ccccc21, the growth inhibition is reported as -2.4% (inactive). In the case of COc1cc(CSc2ccc(O)cc2)cc(OC)c1OC, the growth inhibition is reported as 82.3% (active). With CN(C)CCCNc1c2ccccc2nc2cccc([N+](=O)[O-])c12 the growth inhibition was 89.9% (active). In the case of CCCCCCCCCCCCCCCc1ncc(C)[nH]1, the growth inhibition is reported as 99% (active).
